# G9a block: G9a (human) methyltransferase inhibition. G9a H3K9 monomethylation, AlphaScreen, 2 h. AID 504332. 350,000 tested, 8.8% active. Potency, µM (titrated, usually from 102 µM), for the others: top-dose activity, negative = inhibition, usual class: inhibitors; note: % is set by controls: 0 for no effect and ±100 for the full control effect; nearly all actives have a fitted effect of over 75% in size
#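 AlphaScreen detection with an anti-monomethyl H3K9 antibody quantified product after a 2 h room-temperature reaction containing 500 nM biotinylated H3K9 peptide, 20 µM SAM and 20 nM enzyme, which had been preincubated 15 min with compound.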
# BAZ2B block: BAZ2B (human) inhibition | AID 504333 | 360,000 tested, 4.4% active | Potency, µM (doses to about 114 µM), for the others: top-dose activity change, negative = inhibition, hits mostly inhibitors | AlphaScreen BAZ2B-H3K14Ac peptide displacement; note: % is set by controls: 0 for no effect and ±100 for the full control effect; nearly all actives have a fitted effect of over 60% in size
#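 Multi-concentration screen (max 110 uM) measuring displacement of acetylated histone H3 peptide from BAZ2B by AlphaScreen, using 50 nM protein, 50 nM peptide and 10 ug/mL streptavidin donor plus Ni-chelate acceptor beads.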
# Sfp inh: inhibitors of Bacillus subtilis Sfp phosphopantetheinyl transferase | Q9F4F7 | Biochemical Sfp PPTase activity, qHTS | Potency, µM, for the others: largest response in the series, negative = inhibition, hits mostly inhibitors | 310,000 tested, 3.5% active;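 note: the enzyme is Sfp with the accession as filed and its product quenches rhodamine fluorescence; 0% = enzyme reaction without inhibitor and -100% = no enzyme wells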
#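 Compounds were incubated with enzyme (final 15 nM) for 15 min at room temperature before substrate addition started the reaction. Fluorescence at 525 nm excitation, 598 nm emission was recorded immediately and after 30 minutes.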
# JMJD2A Tudor inh: inhibitors of human JMJD2A Tudor domain; AlphaScreen JMJD2A-Tudor / H3K4me3 peptide binding; O75164; Potency, µM (titrated, usually from 114 µM), for inactives: at the top dose activity change, negative = inhibition, usual class: inhibitors; AID 504339; 390,000 tested, 4.4% active; note: % is set by controls: 0 for no effect and ±100 for the full control effect; nearly all actives have a fitted effect of over 50% in size
# 12-LOX inh: inhibitors of human 12S-lipoxygenase ALOX12; P18054; purified 12hLO, xylenol orange hydroperoxide absorbance; Potency, µM (highest dose often 108 µM), for the others: at the highest dose activity change, negative = inhibition, most hits filed as inhibitors; 580,000 tested, 1.1% active; note: % is set by controls: 0 for no effect and ±100 for the full control effect
#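 Purified human 12hLO (150 nM final) in 25 mM Hepes, 0.01% Triton X-100, pH 7.0 was preincubated 15 min at room temperature with compound. Then 40 uM arachidonic acid was added, 30 min. Hydroperoxide was read by Fe-XO absorbance ratio 573/405 nm.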
# HP1b chromo inh: inhibitors of HP1-beta chromodomain binding to methylated histone tails; P83916; 390,000 tested, 0.56% active; Potency, µM (doses to about 114 µM), inactives show at the top dose activity change, negative = inhibition, most hits filed as inhibitors; AlphaScreen HP1-beta / biotin-H3K9me3 peptide binding; note: nearly all actives have a fitted effect of over 70% in size
#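 Compound inhibition of the preformed complex between 50 nM HP1-beta and 50 nM biotinylated H3K9me3 peptide was read by AlphaScreen. Buffer was PBS pH 7.4 with 0.01% Tween-20. Incubations ran 30 min at room temperature, with 10 ug/mL donor/acceptor beads.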
# Active calls of the source: *; ? = inconclusive; . = not tested or not shown; [ ] = another dose, or the depositor's remark. Shown are actives, neighbours in structure and some others; about 8.7% of the full set was active somewhere. Calls come from the whole dose curve; as a rule, active = well fitted curve in the direction sought with a large enough effect; inconclusive = small, poorly fitted or top-dose-only effect, or another doubt; inactive = no such curve, though single readings can be large; an effect the other way counts as inactive or inconclusive. Potency is the fitted concentration of half-maximal effect.
SMILES,G9a block,BAZ2B block,Sfp inh,JMJD2A Tudor inh,12-LOX inh,HP1b chromo inh
Cc1nn(C)c(C)c1/C=C(/C(=O)C(C)(C)C)n1cncn1,10%,3%,9%,-1%,?,22%
c1ccc(CSc2nnc(Cc3ccccn3)o2)cc1,-5%,-10%,-11%,-25%,0%,31%
Cc1ccc(S(=O)(=O)Cc2ccc(C(=O)N3CCN(c4cc(C)ccc4C)CC3)o2)cc1,-30%,56µM*,5%,?,-7%,0%
O=C(Nc1ccncc1)c1cccc(S(=O)(=O)N2CCN(c3ccc(F)cc3)CC2)c1,?,?,.,?,3%,-23%
Cc1nn2c(c1-c1cccnc1N1CCOCC1)N(C(=O)C(C)C)CCC2,.,.,.,.,-3%[176 µM],.
Fc1ccc(CNC(=S)NCc2ccccc2)cc1,.,1%,-2%,0%,?,45%
CC(C)(C)c1cc(C[C@@H]2CC[C@H](O)[C@@H](CNC(=O)C3CC3)O2)no1,.,.,.,.,21%[176 µM],.
Cc1ccc2nc(N(CCCN(C)C)C(=O)c3ccc(S(=O)(=O)N4CCCCCC4)cc3)sc2c1,-28%,?,-20%,?,?,-4%
COc1ccc(OCCC(=O)NC2CCCCC2)cc1,10%,-7%,7%,4%,-7%,18%
c1ccc(CNC2=NCCCCC2)cc1,23%,21%,8%,-4%,2%,29%
C[n+]1ccccc1N1CCN(c2ccccc2Cl)CC1,4µM*,-14%,-7%,79µM*,?,-1%
CNC(=S)NNC(=O)COc1cccc(C)c1C,7.9µM*,3%,32%,40µM*,0%,10%
CCOc1cc(C(C(=O)NCC2CCCO2)N(C(=O)Cn2nnc3ccccc32)c2ccc(OC)c(OC)c2)ccc1O (stereo unspecified),45µM*,-1%,12%,13%,-2%,21%
N#Cc1c(-c2ccccc2)cc(C2CC2)nc1SCC(=O)O,11µM*,-32%,-18%,-26%,-16%,20%
C/C(CC1CC(COCC(C)C)OC1=O)=N\Nc1nc(-c2ccccc2)cs1 (stereo unspecified),25µM*,?,?,?,?,-15%
CN(C)S(=O)(=O)c1ccc2c(c1)C(=O)c1cc(S(=O)(=O)N(C)C)ccc1CC2,14%[0.501 µM],8%,.,-23%,5%,28%
CN(C)CC1(O)CCC2(CCN(C(=O)CCCc3ccccc3)CC2)CC1,.,.,.,.,36%,.
COc1ccc(Cc2nc3nccc(-c4ccc(OC)c(OC)c4)n3n2)cc1,.,.,.,.,-16%,.
Cc1cc(C)n(-c2nc3ccccc3n3nnnc23)n1,?,0%,16%,-7%,212%,30%
O=C(Nc1sc2c(c1C(=O)O)CCC2)C(=O)N1CCOCC1,40µM*,50µM*,79µM*,?,0%,-22%
COC[C@@H]1OC[C@@]2(C)C3CC[C@@H](O)[C@@H](CC(=O)N4CCCCC4)[C@]3(C)CC[C@H]2O1 (stereo partly specified),.,.,.,.,8%[176 µM],.
COc1cc(/C=C2\C(=N)N3N=C(S(C)(=O)=O)SC3=NC2=O)ccc1OS(=O)(=O)c1ccc(C)cc1,10%[59 µM],50µM*,-24%,56µM*,45µM*,-5%
Cc1cccc(OCCCSc2nc(-c3ccc(C(C)(C)C)cc3)nc3cc(=O)[nH]n23)c1C,7%[59 µM],56µM*,.,25µM*,-18%,1%
CCN(CC(=O)Nc1ccccc1C(F)(F)F)C(=O)c1nn(CC(C)C)c(=O)c2ccccc12,.,.,.,.,17%,.
CC(=O)c1ccc(NC2=C(N3CCOCC3)C(=O)c3ccccc3C2=O)cc1,.,28µM*,-6%,40µM*,-19%,28µM*
SMILES,G9a block,BAZ2B block,Sfp inh,JMJD2A Tudor inh,12-LOX inh,HP1b chromo inh
N#Cc1c(Nc2cccc(F)c2)sc(C(=O)c2ccc(Cl)cc2)c1N,11µM*,?,.,-15%,45µM*,5%
COc1ccc(C(=O)N[C@@H]2CCC[C@@H]2C(=O)N2CCN(c3cc(C)ccc3C)CC2)cn1,.,.,.,.,14%,.
Nc1nc2c(F)c(F)c(F)cc2s1,18µM*,-2%,?,-14%,?,3%
CCN(C(=O)c1ccco1)c1nc(-c2ccc(OC)cc2)cs1,15%,79µM*,89µM*,12%,-8%,5%
CCCNC(=O)COC(=O)/C=C/c1ccc(C)o1,50µM*,-16%,7%,-15%,-1%,23%
Cc1ccc(S(=O)(=O)c2[nH]c(-c3ccccc3)nc2SCCC(=O)O)cc1,?,-16%,.,-1%,1%,74%
COc1cc(C(=O)NC(=S)Nc2ccc([N+](=O)[O-])cc2C)cc(OC)c1OC,-20%[59 µM],7%,?,?,-26%,-14%
O=C(CCC1N=C2c3ccccc3N=C(SCc3cccc(F)c3)N2C1=O)NCc1cccs1 (stereo unspecified),-2%[59 µM],-6%,.,79µM*,2%,-2%
CC(C)(C)C(=O)N1CCN(c2ccc([N+](=O)[O-])cc2-n2cccc2)CC1,-40%,?,1%,-28%,?,-36%
O=C(NCc1ccc(Cl)cc1)C1CCN(S(=O)(=O)c2cc([N+](=O)[O-])ccc2Cl)CC1,45µM*,9%,-29%,3%,-28%,18%
Cc1ccc(/C=C/C(=O)OCC(=O)NCCN2C(=O)CSC2=O)cc1,-13%,-3%,-8%,-4%,1%,22%
S=C(c1ccc(-c2ccccc2Cl)o1)N1CCOCC1,?,40µM*,14µM*,40µM*,.,?
CCN(CC)c1ccc(C(=O)NC(=S)N2CCN(Cc3ccc4c(c3)OCO4)CC2)cc1,40µM*,?,3%,?,?,-20%
COc1ccc(OCCNC2CCCC2)cc1,10µM*,?,2%,79µM*,-21%,15%
CC(C)CC(=O)NC(=S)NNC(=O)c1ccc([N+](=O)[O-])cc1,20µM*,3%,-27%,?,?,-3%
COc1ccc(-c2csc(NC(=O)Cc3ccccc3F)n2)cc1OC,?,40µM*,-3%,?,-5%,-7%
O=C(Nc1ccccc1C(=O)O)c1cccc(NS(=O)(=O)c2ccc(Br)cc2)c1,.,-3%,16%,-11%,40µM*,23%
c1ccc(C(c2cccs2)c2c[nH]c3ccccc23)cc1 (stereo unspecified),?,-31%,.,-26%,-21%,15%
N#C/C(=C(/O)c1ccccc1)c1nc2ccccc2[nH]1,.,.,.,.,9%,.
Cc1ccc(C)c2[nH]c(=O)c(CN(Cc3nnnn3C3CCCCC3)CC3CCCO3)cc12 (stereo unspecified),?,-4%,79µM*,-30%,-23%,29%
CC(=O)N1CCN(S(=O)(=O)c2ccc(C)c3ncccc23)CC1,.,.,.,.,47%,.
O=C(Nc1nonc1-c1ccc2c(c1)CCCC2)c1cc(=O)c2ccc(Br)cc2o1,.,.,.,.,-20%,.
CCN(CC)S(=O)(=O)c1cccc(NC(=O)COC(=O)/C=C/c2ccco2)c1,16µM*,50µM*,28µM*,-15%,?,5%
COc1ccc(-n2cc(-c3ccc(OC)c(OC)c3)[nH]c2=S)cc1,0.89µM*,1%,45µM*,3.2µM*,?,?
O=C(O)c1ccc(/C=N/NC(=O)c2ccc(CN3c4cccc5cccc(c45)S3(=O)=O)cc2)cc1,-4%[59 µM],50µM*,-15%,?,-17%,-6%
Cc1ccc(C2C=C(c3ccc(Cl)cc3)Nc3nc(NC(=O)c4ccco4)nn32)cc1 (stereo unspecified),32µM*,50µM*,.,79µM*,22µM*,34%
